Compounds with a hit are over-represented: about 4.1% of the library has one in this group of screens.
AMA1-RON2 inh: AMA1-RON2 (P. falciparum) interaction inhibition | AlphaScreen AMA1-biotinylated RON2 peptide binding | Potency, µM (titrated, usually from 58.2 µM), for the others: at the top dose activity change, negative = inhibition, actives largely listed as inhibitors | 0.2% of 360,000 active;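 further: 0% = vehicle wells and -100% = peptide control; nearly all actives have a fitted effect of over 45% in size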
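AMA1 (3D7) with his tag at 25 nM final met compounds first, then biotinylated RON2 peptide at 25 nM; detection used donor plus acceptor beads, 10 µg/mL apiece, read by AlphaScreen after 30 min at room temperature.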
AmpC inh no detg: blocks E. coli AmpC beta-lactamase in detergent-free assay | P00811 | AmpC nitrocefin hydrolysis, absorbance 480 nm, 0.0001% Triton | Potency, µM (titrated, usually from 57.1 µM), inactives show at the top dose activity change, negative = inhibition, hits mostly inhibitors | 0.52% of 330,000 active | AID 485341;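 further: plate controls were no compound for no effect and no enzyme for full effect; nearly all actives have a fitted effect of over 20% in size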
Target sequence (P00811 whole entry, looked up): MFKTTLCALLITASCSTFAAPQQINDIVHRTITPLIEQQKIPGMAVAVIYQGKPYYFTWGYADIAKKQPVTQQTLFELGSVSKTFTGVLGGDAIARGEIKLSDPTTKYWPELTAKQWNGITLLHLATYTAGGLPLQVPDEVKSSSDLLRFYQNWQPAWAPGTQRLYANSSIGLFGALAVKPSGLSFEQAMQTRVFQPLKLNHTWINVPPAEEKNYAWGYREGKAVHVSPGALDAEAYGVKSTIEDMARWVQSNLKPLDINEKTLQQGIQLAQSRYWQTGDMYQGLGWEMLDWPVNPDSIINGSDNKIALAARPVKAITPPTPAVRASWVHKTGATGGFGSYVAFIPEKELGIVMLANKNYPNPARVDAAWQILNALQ
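AmpC (5.3 nM in the dispensed reagent) in 20 mM phosphate pH 7.0 with 0.01% (detergent screen) or 0.0001% Triton X-100 was preincubated with compounds for 15 min at room temperature. Nitrocefin was then added from an 800 uM solution, and hydrolysis was followed at 480 nm.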
AmpC detergent: inhibitors of E. coli AmpC beta-lactamase with detergent | P00811 | AmpC hydrolysis of nitrocefin, absorbance 480 nm, 0.01% Triton | Potency, µM (highest dose often 114 µM), for the others: at the top dose activity change, negative = inhibition, most hits filed as inhibitors | 0.041% of 370,000 active | AID 485294;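 further: 0% = no-compound wells and -100% = no-enzyme wells; nearly all actives have a fitted effect of over 25% in size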
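20 mM phosphate pH 7.0 + 0.01% (detergent screen) or 0.0001% Triton X-100; 5.3 nM AmpC reagent; cpd preinc 15 min RT; nitrocefin (800 uM stock) to start; A480 q20 s × 4 min; Activity was normalised to no-enzyme and no-compound control wells.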
Sm TGR inh: blocks Schistosoma mansoni thioredoxin glutathione reductase. Q962Y6. purified TGR, DTNB reduction, TNB absorbance 405 nm. Potency, µM (titrated, usually from 114 µM), for the others: at the highest dose activity change, negative = inhibition, usual class: inhibitors. 3% of 360,000 active; further: nearly all actives have a fitted effect of over 60% in size
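Kinetic colorimetric format: TGR-catalysed, NADPH-driven DTNB reduction monitored via TNB absorbance. Enzyme dispensed at 20 nM; compound exposure 15 min at room temperature before reaction start.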
FMDV antiviral: blocks foot and mouth disease virus. FMDV antiviral cell-based qHTS. AID 1159524. 1.2% of 410,000 active. Potency, µM (highest dose often 57.9 µM), without a hit: at the highest dose activity change, negative = inhibition, actives largely listed as inhibitors; calls by dose curve; tested in HEK293T cells; further: read-out not given here; nearly all actives have a fitted effect of over 45% in size
Active calls of the source: *; ? = inconclusive; nt = no result shown; [ ] = remark or other dose. Unless noted, the call rests on the fitted dose curve; in most records, active means well fitted curve in the direction sought with a large enough effect; inconclusive means small, poorly fitted or top-dose-only effect, or another doubt; inactive means no such curve, though single readings can be large; an effect the other way counts as inactive or inconclusive. Unless noted, on the % scale 0 is the no-effect control and ±100 the full control effect; potency means the concentration at half of the fitted maximal effect.

SMILES	AMA1-RON2 inh	AmpC inh no detg	AmpC detergent	Sm TGR inh	FMDV antiviral
O=C(COc1ccc(F)cc1)Nc1ccc(C(=O)OCc2cc(=O)n3nc(C4CC4)sc3n2)cc1	nt	nt	-4%	-3%	4%
CCc1nnc2n1N=C(c1ccccc1)CS2	-4%	-5%	1%	45µM*	-13%
CCN(CC)C(=O)COC(=O)c1cc(-c2ccco2)nc2ccccc12	-16%	-26%[11.4 µM]	?	1.8µM*	4%
Cc1ncccc1C(=O)N1CCCC(C(=O)c2ccc3c4c(cccc24)CC3)C1 (centres undefined)	1%	218%	0%	10%	?
CCC1C(=O)NCCN1Cc1ccc2c(c1)CN(Cc1ccc(OC)cc1OC)CCO2 (centres undefined)	nt	nt	nt	nt	-9%
Cc1ccccc1CNc1nc(N(C)C)nc2c1cnn2C	nt	nt	13%	?	-23%
Cn1nc(-c2ccc(N3CCOCC3)c(NS(=O)(=O)c3ccc(Cl)cc3)c2)c2ccccc2c1=O	-3%	-4%	-5%	0%	-9%
Cc1cc(Cl)ccc1-n1c(CCC(=O)O)ccc1-c1cccs1	nt	nt	4%	28µM*	-9%
Cc1ccc(-n2nc3c(=O)n(CC(=O)NCCC(C)C)nc(C)c3c2C)cc1	nt	nt	20%	1%	-10%
O=C(O)c1ccccc1C(=O)Nc1ccc(Oc2cccc(C(F)(F)F)c2)nc1	-11%	0%	0%	?	3.2µM*
COc1ccc(N2C(=O)CC(N3CCN(c4ccc(Cl)cc4)CC3)C2=O)cc1 (centres undefined)	-1%	43%	-13%	45µM*	-28%
COc1ccc2c(c1)Cc1sc(NC(C)=O)nc1-2	18%	-33%	-2%	56µM*	-15%
Cc1ccc(N2C(=O)NC(=O)/C(=C/c3ccoc3)C2=O)cc1	-15%	-30%	1%	?	-17%
Cc1cc([N+](=O)[O-])c2c(c1C)C1C=CCC1C(c1ccccn1)N2 (centres undefined)	nt	-20%	?	22µM*	nt
CC(=O)c1ccc(NC(=S)N2CCCCCC2)cc1	27%	-9%[2.29 µM]	-1%	-8%	84%
CNC(=S)N/N=C(\C)c1ccccc1	51%	-19%	?	5.6µM*	10%
O=C(CSc1nnc(-c2cccnc2)n1Cc1ccco1)c1ccccc1	-7%	-5%	-7%	-31%	-4%
Cc1cc(S(=O)(=O)n2ccnc2C(C)C)cc([N+](=O)[O-])c1C	nt	nt	-4%	2%	-7%
Cc1cc(-c2cc(F)cc3c2OC(CNC(=O)CCn2cncn2)C3)ccc1F (centres undefined)	nt	nt	nt	nt	-7%
O=C1NC(=O)C(=Cc2ccccc2Oc2ccc(F)cc2)C(=O)N1	-14%	-17%	4%	71µM*	-2%
Oc1ccc2ccccc2c1CN1CCOCC1	-9%	-19%	9%	0.45µM*	-14%
O=C(CCl)NCc1c(Cl)cccc1-n1cccc1	-11%	-12%	4%	32µM*	0%
COc1ccc(NC(=S)NC(=O)c2ccccc2)cn1	7%	-10%	-5%	35µM*	41%
CC(C)Oc1ccc(Cc2cnc(=S)[nH]c2N)cc1	80%	-44%	-15%	71µM*	-18%
Cc1ccc(S(=O)(=O)c2nc(-c3ccco3)oc2SC(C)C)cc1	-5%	-8%	-15%	?	14%
SMILES	AMA1-RON2 inh	AmpC inh no detg	AmpC detergent	Sm TGR inh	FMDV antiviral
O=C(NC1(C(F)(F)F)NC(=O)N(Cc2ccco2)C1=O)c1cccs1 (centres undefined)	-9%	-16%	-7%	35µM*	-18%
O=C(NCCN1Cc2ccccc2OC(c2ccsc2)C1)c1cncs1 (centres undefined)	nt	nt	nt	nt	-6%
CCC(=O)N1c2ccc(S(=O)(=O)CCC(=O)N3CCN(c4ccc(F)cc4)CC3)cc2CC1C (centres undefined)	nt	nt	-1%	5.6µM*	?
C[n+]1ccc(/C=N/Nc2nc(Cl)c(C#N)c(Cl)c2Cl)cc1	31%	-23%	-7%	11µM*	-20%
NC1=C(Cl)C(=O)c2ccccc2C1=O	2%	nt	nt	nt	?
CCNc1nc2c(c(=O)[nH]c(=O)n2C)n1CC(C)C	6%	-3%	-8%	5%	-5%
CCc1c(C#N)c(SCCC(=O)Nc2ccc(F)cc2)nc2c1C(=O)CC(C)(C)C2	1%	-46%	3%	-7%	28µM*
COc1ccccc1C1C=C(c2ccc(C)cc2)Nc2nnnn21 (centres undefined)	-17%	-19%	-11%	-3%	-3%
COc1cccc(NC(=O)Cn2c(=O)n(CCCCC(=O)NCc3ccccc3Cl)c(=O)c3ccccc32)c1	nt	nt	23%	-1%	-13%
COc1cccc(NC(=O)CSc2nnc(-c3cc(C)n(-c4ccccc4)c3C)o2)c1	-15%	-14%	-6%	-16%	13µM*
COc1ccc2nc(/C(C#N)=C\c3ccc(Oc4ccc([N+](=O)[O-])cn4)cc3)[nH]c2c1	41%	?	-4%	-13%	-1%
CCOc1ccc(NCc2nnc(SCc3ccccc3Cl)n2-c2ccccc2)cc1	27µM*	46%	4%	13%	-10%
CCOc1ccc(Nc2cc(=O)n(C)c(=O)n2C)cc1	-3%	-6%	?	1%	0%
COc1cc(C(C2C(=O)CC(C)(C)CC2=O)C2C(=O)CC(C)(C)CC2=O)ccc1O	-16%	-18%	-3%	?	-12%
Oc1c(CN2CCOCC2)cc(CN2CCOCC2)c(O)c1O	11µM*	nt	nt	nt	-3%
O=c1c(N2CCc3ccccc3C2)csc2ccc(F)cc12	nt	nt	17%	0%	33%
Cc1ccccc1OCC(=O)Nc1ccc2nc(SCC(=O)N3CCOCC3)sc2c1	nt	nt	18%	2%	28µM*
Cn1c(N2CCOCC2)nc2c1c(=O)n(Cc1ccc(Cl)c(Cl)c1)c(=O)n2C	-13%	184%	2%	-1%	-29%
N/C(=N\OC(=O)c1cc([N+](=O)[O-])ccc1Cl)c1ccccn1	18%	-9%	1%	?	-14%
COc1ccccc1CNC(=O)/C=C/c1ccc(Br)o1	-1%	-32%	2%	2.2µM*	1%
O=C(c1ccccc1)N1CCOC12CCN(c1ncc(C(F)(F)F)cc1Cl)CC2	2%	-16%	1%	21%	16µM*
O=C1NN(c2ccc(Cl)c(Cl)c2)C(=O)/C1=C/c1cccc(OC(=O)c2cccs2)c1	nt	?	?	41%	nt
CCOCCn1ccc2c(OCC(=O)Nc3ccc(C(N)=O)cc3)cccc2c1=O	nt	nt	3%	5%	-12%
Cc1ccc(S(=O)(=O)c2nc(-c3ccco3)oc2SCC(C)C)cc1	nt	nt	10%	-15%	-6%
C=CCn1c(SCC(C)=O)nc2scc(-c3ccc(C)o3)c2c1=O	4%	-16%	-4%	16µM*	75%
Cc1ccc(S(=O)(=O)N2CCN(CCc3ccccc3)CC2)c(C)c1	?	25%	0%	0%	?

Source: PubChem
